This is a sample that favours compounds with a hit; in the whole collection about 0.92% have one here.
RPL19A-GFP yeast – RPL19A-GFP expression modulators in yeast, primary screen, cell-based, S. cerevisiae, multiplex flow cytometry, MLPCN | percent response vs DMSO, % at 10 µM | 330,000 tested, 0.3% active | S. cerevisiae RPL19A-GFP strain, 3 h; hits give low values;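 active = percent response vs DMSO below 50%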;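 also: median channel GFP fluorescence of the barcoded RPL19A-GFP strain; lower means less RPL19A-GFP as with rapamycin TOR inhibition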
AGP1-GFP MLPCN – modulators of AGP1-GFP expression in yeast TOR pathway, primary screen, cell-based, multiplex flow cytometry, S. cerevisiae, MLPCN library; 3 h; GFP as percent of DMSO wells; GFP response vs DMSO, % at 10 µM; 320,000 tested, 0.02% active;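 active = GFP response relative to DMSO above a set limit, near screen average plus 3 SD, cut at about 150% in these data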;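 also: median GFP channel fluorescence of the gated AGP1 strain per well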
LAP4-GFP MLPCN – modulators of LAP4-GFP expression in yeast, primary screen, S. cerevisiae, multiplex flow cytometry, MLPCN library | AID 2023, 2009 | 3 h; median GFP as percent of DMSO wells | 320,000 tested, 0.34% active | GFP response vs DMSO, % at 10 µM;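 active = GFP response vs DMSO above a set limit, about the screen mean plus 3 SD, cut at about 150% in these data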
MEP2-GFP yeast – modulators of MEP2-GFP levels in yeast, primary screen, S. cerevisiae, multiplex flow cytometry, MLPCN library. S. cerevisiae MEP2-GFP strain, 3 h; 100% = DMSO control level. GFP response vs DMSO, % at 10 µM. 330,000 tested, 0.51% active. AID 2016, 2009;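 active = GFP response versus DMSO above a set limit, roughly screen mean plus 3 SD, cut at about 180% in these data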;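 also: median GFP fluorescence of the barcode-gated MEP2-GFP cells per well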
CIT2-GFP yeast – modulators of CIT2-GFP expression in yeast, primary screen, S. cerevisiae, GFP fusion, multiplex flow cytometry, MLPCN library; S. cerevisiae CIT2-GFP strain, 3 h; 100 means same as DMSO wells; GFP response vs DMSO, % at 10 µM; 320,000 tested, 0.065% active; AID 2029, 2009;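 active = GFP response relative to DMSO above a set limit, near the screen mean plus 3 SD, cut at about 150% in these data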;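 also: ratio of well median GFP fluorescence to mean of DMSO wells on the plate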
LAP4 cherry2 – LAP4-GFP expression modulators in yeast, confirmation, cell-based, second cherry pick, flow cytometry; shares compounds with LAP4-GFP MLPCN; S. cerevisiae LAP4-GFP strain, 3 h; GFP response vs DMSO, % at 10 µM; 590 tested, 20% active;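 active = GFP signal as percent of the solvent control above about 150%, meaning raised reporter expression, limit read from the data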
MEP2-GFP pick2 – modulators of MEP2-GFP levels in yeast, confirmation, S. cerevisiae, flow cytometry GFP, second cherry picks; shares compounds with LAP4-GFP MLPCN; S. cerevisiae MEP2-GFP strain, 3 h; 590 tested, 10% active; GFP response vs DMSO, % at 10 µM;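 active = GFP signal above 150% of the solvent control wells, that is a rise of more than half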;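 also: median channel GFP fluorescence of all gated yeast cells per well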
RPL19A GFP CP2 – RPL19A-GFP modulators in TOR pathway yeast, confirmation, cell-based, S. cerevisiae, flow cytometry, second cherry pick; shares compounds with LAP4-GFP MLPCN; S. cerevisiae RPL19A-GFP strain, 3 h; hits give low values; 100% means same as DMSO wells; GFP response vs DMSO, % at 10 µM; 590 tested, 3% active; AID 2623, 2010;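 active = under 65% GFP response relative to DMSO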;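 also: median GFP channel fluorescence per well over the all cells gate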
CIT2 GFP CP2 – modulators of CIT2-GFP expression in yeast, confirmation, flow cytometry, second cherry pick, single plex; shares compounds with LAP4-GFP MLPCN; S. cerevisiae CIT2-GFP strain, 3 h; DMSO control wells read 100%; GFP response vs DMSO, % at 10 µM; 590 tested, 8% active; AID 2624, 2010;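 active = GFP response vs DMSO above about 150%, limit read from the data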;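 also: median green fluorescence per well over all gated yeast cells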
AGP1-GFP pick2 – AGP1-GFP expression modulators, hit retest, confirmation, cell-based, flow cytometry, S. cerevisiae, cherry pick set 2; shares compounds with LAP4-GFP MLPCN; S. cerevisiae AGP1-GFP strain, 3 h; percent response vs DMSO, % at 10 µM; 590 tested, under 10 active;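 active = over 150 percent of DMSO response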;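 also: median GFP channel fluorescence over all cells without mother daughter split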
s288c autofluor – compound autofluorescence in yeast s288c, dose response, artefact control for yeast TOR pathway GFP screen, s288c strain; S. cerevisiae s288c, 520 nm autofluorescence, flow cytometry, 3 h; hits give high values; zero means same as solvent-only cells; 610 tested, under 10 active; shares compounds with LAP4-GFP MLPCN; fluorescence change (kMESF span) at 33 µM;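 active = fluorescence span over the dose series, or activity score, above about 33, limit read from the data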
Large screens that a line does not name were inactive (follow-up assays come after a bar, where shown).

CCN(CC(=O)Nc1ccc(Cl)c(C(F)(F)F)c1)CC(=O)NC1CCS(=O)(=O)C1 (stereo unspecified)	none | LAP4 cherry2 inactive | MEP2-GFP pick2 inactive | RPL19A GFP CP2 inactive | CIT2 GFP CP2 inactive | AGP1-GFP pick2 inactive
COc1ccc(-c2cc(C(=O)Nc3ccccc3)on2)cc1	none
CCN1/C(=C/C=C/c2sc3ccccc3[n+]2CC)Sc2ccccc21	LAP4-GFP MLPCN 160 | LAP4 cherry2 200 | MEP2-GFP pick2 inactive | RPL19A GFP CP2 inactive | CIT2 GFP CP2 inactive | AGP1-GFP pick2 inactive | s288c autofluor inactive
Oc1ccc(-c2c(-c3ccsc3)sc3ccccc23)cc1	LAP4-GFP MLPCN 153 | LAP4 cherry2 inactive | MEP2-GFP pick2 inactive | RPL19A GFP CP2 inactive | CIT2 GFP CP2 inactive | AGP1-GFP pick2 inactive
O=c1c(-c2cccc([N+](=O)[O-])c2)[n+]([O-])c2ccccc2n1O	none
N=C1S/C(=C\c2ccco2)C(=O)N1c1nccs1	LAP4-GFP MLPCN 168 | s288c autofluor inactive
Cc1ccccc1C(=O)NC(CC(C)C)C(=O)NCC(C)(C)N1CCOCC1 (stereo unspecified)	none
COc1ccc(/C=C2\N=C(C)OC2=O)cc1[N+](=O)[O-]	LAP4-GFP MLPCN 161 | LAP4 cherry2 inactive | MEP2-GFP pick2 inactive | RPL19A GFP CP2 inactive | CIT2 GFP CP2 inactive | AGP1-GFP pick2 inactive
Cc1ccc(S(=O)(=O)ON2C(=O)c3ccccc3C2=O)c(C)c1	none | LAP4 cherry2 inactive | MEP2-GFP pick2 168 | RPL19A GFP CP2 inactive | CIT2 GFP CP2 inactive | AGP1-GFP pick2 inactive | s288c autofluor inactive
CCCCCCCCC/C(=N\O)c1ccccn1	LAP4-GFP MLPCN 228 | s288c autofluor inactive
Cc1nc(CCNS(=O)(=O)c2cccnc2)cs1	none
CSc1nc(C)cc(-c2cc(C(=O)Nc3ccccc3)on2)n1	none | LAP4 cherry2 inactive | MEP2-GFP pick2 inactive | RPL19A GFP CP2 inactive | CIT2 GFP CP2 inactive | AGP1-GFP pick2 inactive
Nc1ccc(O)c2c1C(=O)c1ccccc1C2=O	none
NC(=O)COc1ccc(C(=O)/C=C2/C(=O)Nc3ccccc32)cc1	none | s288c autofluor inactive
Cc1ccc2c(c1)nnn2C1CCN(S(=O)(=O)c2ccc(C(=O)N(C)C3CCCCC3)cc2)CC1	none | LAP4 cherry2 inactive | MEP2-GFP pick2 inactive | RPL19A GFP CP2 inactive | CIT2 GFP CP2 inactive | AGP1-GFP pick2 inactive
COc1ccccc1Nc1nc(NCCO)nc(N)c1[N+](=O)[O-]	none
O=C(CC(=O)c1ccccc1)Nc1cc(C(F)(F)F)ccc1Cl	none | LAP4 cherry2 inactive | MEP2-GFP pick2 inactive | RPL19A GFP CP2 inactive | CIT2 GFP CP2 inactive | AGP1-GFP pick2 inactive
Nc1nc(NCCOCCO)nc(Nc2cccc(F)c2)c1[N+](=O)[O-]	none
COc1ccc(Cl)cc1C(Nc1cccnc1)c1ccc2cccnc2c1O (stereo unspecified)	LAP4-GFP MLPCN 192 | s288c autofluor inactive
O=S(=O)(NCc1nnc2ccccn12)c1ccc(Cl)cc1	none

Screens from PubChem.
